Consider twelve molecules from ChEMBL document CHEMBL1961873, “Compounds: GSK PKIS; Assays: Nanosyn kinase panel” (2012).

For assay [1], the target named is RAC-alpha serine/threonine-protein kinase (Homo sapiens) (UniProt P31749). To be noted: at 0.1 µM.
Assay [2] has the same target. Conditions: at 1 µM.
The target in assay [3] is RAC-beta serine/threonine-protein kinase (Homo sapiens) (UniProt P31751). To be noted: at 0.1 µM.
The target is the same in assay [4]. To be noted: at 1 µM.
The target of assay [5] is RAC-gamma serine/threonine-protein kinase (Homo sapiens) (UniProt Q9Y243). To be noted: at 0.1 µM.
Sequence of RAC-gamma serine/threonine-protein kinase (Homo sapiens) (Q9Y243 whole entry): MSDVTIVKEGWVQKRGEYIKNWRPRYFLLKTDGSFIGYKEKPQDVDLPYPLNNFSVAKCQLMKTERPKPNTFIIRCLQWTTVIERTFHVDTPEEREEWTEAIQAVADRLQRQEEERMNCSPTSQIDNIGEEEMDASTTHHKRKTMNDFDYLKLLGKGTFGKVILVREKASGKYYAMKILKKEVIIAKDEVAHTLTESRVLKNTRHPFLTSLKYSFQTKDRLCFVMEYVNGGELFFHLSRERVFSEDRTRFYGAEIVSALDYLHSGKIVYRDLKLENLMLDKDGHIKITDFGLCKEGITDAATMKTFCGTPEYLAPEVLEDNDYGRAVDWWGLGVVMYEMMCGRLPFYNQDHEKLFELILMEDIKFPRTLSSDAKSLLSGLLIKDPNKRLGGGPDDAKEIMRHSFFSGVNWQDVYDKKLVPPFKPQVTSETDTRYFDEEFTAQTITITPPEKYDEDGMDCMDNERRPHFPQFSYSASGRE
Assay [6] shares this target. Conditions: at 1 µM.
Assay [7] addresses G protein-coupled receptor kinase 6 (Homo sapiens) (UniProt P43250). To be noted: at 0.1 µM.
Assay [8] has the same target. Conditions: at 1 µM.
For assay [9], the target named is T1, Rhodopsin kinase GRK7 (Homo sapiens) (UniProt Q8WTQ7).
T1 sequence (whole entry): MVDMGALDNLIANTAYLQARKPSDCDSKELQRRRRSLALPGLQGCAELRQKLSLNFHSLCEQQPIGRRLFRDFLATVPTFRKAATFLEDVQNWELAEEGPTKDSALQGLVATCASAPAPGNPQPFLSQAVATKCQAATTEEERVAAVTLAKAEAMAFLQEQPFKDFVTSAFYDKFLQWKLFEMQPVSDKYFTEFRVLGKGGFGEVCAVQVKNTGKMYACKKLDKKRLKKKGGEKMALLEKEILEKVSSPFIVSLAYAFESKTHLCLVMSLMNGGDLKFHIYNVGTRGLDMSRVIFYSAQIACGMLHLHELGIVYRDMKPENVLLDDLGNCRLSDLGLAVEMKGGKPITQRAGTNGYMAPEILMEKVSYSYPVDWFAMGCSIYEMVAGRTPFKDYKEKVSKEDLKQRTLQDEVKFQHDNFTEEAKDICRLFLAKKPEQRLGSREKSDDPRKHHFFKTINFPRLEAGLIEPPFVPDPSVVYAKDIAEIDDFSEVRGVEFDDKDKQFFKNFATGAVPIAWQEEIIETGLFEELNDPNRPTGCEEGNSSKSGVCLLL
Conditions: at 0.1 µM.

The target of assay [10] is T1, Rhodopsin kinase GRK7 (Homo sapiens). To be noted: at 1 µM.
Assay [11] deals with Serine/threonine-protein kinase MRCK alpha (Homo sapiens) (UniProt Q5VT25). To be noted: at 0.1 µM.
Sequence of Serine/threonine-protein kinase MRCK alpha (Homo sapiens) (Q5VT25 whole entry): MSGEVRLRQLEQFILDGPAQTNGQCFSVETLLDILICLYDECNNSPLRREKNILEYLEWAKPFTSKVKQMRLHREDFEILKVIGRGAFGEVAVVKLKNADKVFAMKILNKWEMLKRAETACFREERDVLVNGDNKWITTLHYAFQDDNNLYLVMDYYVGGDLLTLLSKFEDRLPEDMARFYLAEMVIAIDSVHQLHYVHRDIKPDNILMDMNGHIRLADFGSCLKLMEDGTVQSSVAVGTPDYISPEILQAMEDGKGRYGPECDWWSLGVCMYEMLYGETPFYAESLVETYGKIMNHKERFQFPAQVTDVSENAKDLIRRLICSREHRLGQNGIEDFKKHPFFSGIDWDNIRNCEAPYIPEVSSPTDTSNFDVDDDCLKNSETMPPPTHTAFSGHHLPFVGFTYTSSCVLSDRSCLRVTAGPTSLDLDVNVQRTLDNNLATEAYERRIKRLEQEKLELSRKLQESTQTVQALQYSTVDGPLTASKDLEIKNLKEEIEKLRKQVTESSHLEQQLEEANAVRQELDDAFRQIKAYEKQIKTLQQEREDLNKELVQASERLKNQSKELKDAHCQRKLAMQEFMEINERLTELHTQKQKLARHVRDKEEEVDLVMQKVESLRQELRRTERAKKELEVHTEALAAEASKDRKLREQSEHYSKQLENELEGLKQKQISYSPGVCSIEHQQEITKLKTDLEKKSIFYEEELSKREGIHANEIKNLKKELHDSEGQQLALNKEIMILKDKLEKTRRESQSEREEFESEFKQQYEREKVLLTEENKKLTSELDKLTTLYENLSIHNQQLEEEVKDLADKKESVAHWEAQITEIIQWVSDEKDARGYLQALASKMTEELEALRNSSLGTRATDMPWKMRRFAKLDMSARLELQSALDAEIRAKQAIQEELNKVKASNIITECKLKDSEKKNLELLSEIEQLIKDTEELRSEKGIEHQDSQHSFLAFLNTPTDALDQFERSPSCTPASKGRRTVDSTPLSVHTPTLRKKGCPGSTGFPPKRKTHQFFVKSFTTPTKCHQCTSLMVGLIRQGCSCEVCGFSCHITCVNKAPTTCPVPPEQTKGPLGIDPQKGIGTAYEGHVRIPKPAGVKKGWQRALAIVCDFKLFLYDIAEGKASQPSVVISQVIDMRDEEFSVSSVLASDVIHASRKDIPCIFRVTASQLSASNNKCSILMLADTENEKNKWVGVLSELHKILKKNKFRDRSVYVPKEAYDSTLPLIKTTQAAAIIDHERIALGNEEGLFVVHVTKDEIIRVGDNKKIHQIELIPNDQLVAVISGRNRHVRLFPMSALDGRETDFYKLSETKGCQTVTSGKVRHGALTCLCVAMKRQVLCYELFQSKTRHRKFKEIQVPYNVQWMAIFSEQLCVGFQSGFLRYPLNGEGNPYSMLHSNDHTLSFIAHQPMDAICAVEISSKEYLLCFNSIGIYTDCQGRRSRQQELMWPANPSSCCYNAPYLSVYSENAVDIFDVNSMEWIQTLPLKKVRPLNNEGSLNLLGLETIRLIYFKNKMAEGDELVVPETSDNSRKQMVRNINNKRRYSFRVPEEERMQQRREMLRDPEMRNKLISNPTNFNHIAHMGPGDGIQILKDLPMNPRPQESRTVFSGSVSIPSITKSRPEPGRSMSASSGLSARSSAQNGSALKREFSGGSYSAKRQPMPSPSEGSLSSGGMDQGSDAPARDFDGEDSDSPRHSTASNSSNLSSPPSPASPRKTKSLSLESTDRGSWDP
Assay [12] has the same target. Conditions: at 1 µM.
In assay [13] the target is Serine/threonine-protein kinase MRCK beta (Homo sapiens) (UniProt Q9Y5S2). Conditions: at 0.1 µM.
Sequence of Serine/threonine-protein kinase MRCK beta (Homo sapiens) (Q9Y5S2 whole entry): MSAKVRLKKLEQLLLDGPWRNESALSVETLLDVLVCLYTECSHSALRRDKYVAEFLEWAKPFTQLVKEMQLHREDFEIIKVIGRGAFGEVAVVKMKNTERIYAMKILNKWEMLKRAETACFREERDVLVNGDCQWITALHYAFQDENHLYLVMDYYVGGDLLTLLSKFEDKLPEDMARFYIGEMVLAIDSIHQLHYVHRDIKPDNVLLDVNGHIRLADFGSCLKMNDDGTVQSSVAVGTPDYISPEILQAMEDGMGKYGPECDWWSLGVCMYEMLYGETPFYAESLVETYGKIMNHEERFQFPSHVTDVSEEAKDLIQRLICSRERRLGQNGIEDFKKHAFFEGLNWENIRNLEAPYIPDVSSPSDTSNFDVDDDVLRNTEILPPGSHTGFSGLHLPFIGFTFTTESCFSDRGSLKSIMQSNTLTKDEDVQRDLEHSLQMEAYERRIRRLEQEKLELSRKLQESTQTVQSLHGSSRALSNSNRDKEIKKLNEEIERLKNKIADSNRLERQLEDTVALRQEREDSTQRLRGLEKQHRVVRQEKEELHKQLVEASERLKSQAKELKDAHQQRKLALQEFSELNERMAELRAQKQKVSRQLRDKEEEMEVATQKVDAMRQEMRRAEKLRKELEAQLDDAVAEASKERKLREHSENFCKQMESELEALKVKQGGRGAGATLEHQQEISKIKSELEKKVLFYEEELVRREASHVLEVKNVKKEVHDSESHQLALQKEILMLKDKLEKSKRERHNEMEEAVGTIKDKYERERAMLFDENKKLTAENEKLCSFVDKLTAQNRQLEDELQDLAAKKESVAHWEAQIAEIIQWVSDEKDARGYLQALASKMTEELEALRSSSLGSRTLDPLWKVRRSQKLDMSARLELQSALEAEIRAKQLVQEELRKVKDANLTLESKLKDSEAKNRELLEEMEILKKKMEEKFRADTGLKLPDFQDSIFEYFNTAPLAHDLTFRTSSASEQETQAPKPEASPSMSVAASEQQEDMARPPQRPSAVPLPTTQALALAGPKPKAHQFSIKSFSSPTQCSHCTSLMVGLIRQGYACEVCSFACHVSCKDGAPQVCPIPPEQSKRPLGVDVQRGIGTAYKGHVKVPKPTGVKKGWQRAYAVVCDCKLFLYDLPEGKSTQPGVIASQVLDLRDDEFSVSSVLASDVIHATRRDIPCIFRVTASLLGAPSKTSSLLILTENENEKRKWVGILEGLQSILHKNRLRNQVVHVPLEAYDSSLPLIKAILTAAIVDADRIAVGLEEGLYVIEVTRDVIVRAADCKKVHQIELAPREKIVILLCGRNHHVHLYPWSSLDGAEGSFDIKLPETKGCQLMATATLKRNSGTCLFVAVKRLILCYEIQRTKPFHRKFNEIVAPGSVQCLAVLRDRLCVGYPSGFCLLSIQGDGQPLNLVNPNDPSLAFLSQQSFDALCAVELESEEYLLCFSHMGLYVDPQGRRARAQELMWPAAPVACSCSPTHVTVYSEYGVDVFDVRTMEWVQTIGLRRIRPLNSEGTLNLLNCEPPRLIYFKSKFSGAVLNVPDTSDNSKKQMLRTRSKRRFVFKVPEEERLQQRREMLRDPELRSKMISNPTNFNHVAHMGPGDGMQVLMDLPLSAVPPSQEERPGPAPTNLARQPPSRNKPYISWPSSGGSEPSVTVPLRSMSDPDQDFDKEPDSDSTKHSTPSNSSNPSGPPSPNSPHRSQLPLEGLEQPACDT
Assay [14] shares this target. Conditions: at 1 µM.
The target in assay [15] is Ribosomal protein S6 kinase alpha-5 (Homo sapiens) (UniProt O75582). To be noted: at 0.1 µM.
For assay [16] the target is unchanged. To be noted: at 1 µM.
Assay [17] concerns the target Ribosomal protein S6 kinase alpha-4 (Homo sapiens) (UniProt O75676). Conditions: at 0.1 µM.
The target is the same in assay [18]. Conditions: at 1 µM.
For assay [19], the target named is Ribosomal protein S6 kinase beta-1 (Homo sapiens) (UniProt P23443). Conditions: at 0.1 µM.
Sequence of Ribosomal protein S6 kinase beta-1 (Homo sapiens) (P23443 whole entry, looked up): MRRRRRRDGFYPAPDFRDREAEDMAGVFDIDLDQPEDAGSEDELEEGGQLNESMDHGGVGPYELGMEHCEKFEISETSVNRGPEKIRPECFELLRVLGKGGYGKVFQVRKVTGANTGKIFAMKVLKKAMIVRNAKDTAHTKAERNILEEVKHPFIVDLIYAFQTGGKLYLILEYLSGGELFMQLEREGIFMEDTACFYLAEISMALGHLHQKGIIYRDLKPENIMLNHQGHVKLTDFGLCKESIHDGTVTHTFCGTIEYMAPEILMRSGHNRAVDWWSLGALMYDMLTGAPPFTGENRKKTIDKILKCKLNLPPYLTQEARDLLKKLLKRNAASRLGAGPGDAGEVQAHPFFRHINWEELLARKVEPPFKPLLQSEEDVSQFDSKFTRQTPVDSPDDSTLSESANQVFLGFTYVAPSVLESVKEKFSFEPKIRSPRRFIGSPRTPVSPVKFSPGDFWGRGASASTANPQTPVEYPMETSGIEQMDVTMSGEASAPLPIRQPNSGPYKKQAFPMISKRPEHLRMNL
Assay [20] has the same target. Conditions: at 1 µM.

Sequence of G protein-coupled receptor kinase 6 (Homo sapiens) (P43250 whole entry, looked up): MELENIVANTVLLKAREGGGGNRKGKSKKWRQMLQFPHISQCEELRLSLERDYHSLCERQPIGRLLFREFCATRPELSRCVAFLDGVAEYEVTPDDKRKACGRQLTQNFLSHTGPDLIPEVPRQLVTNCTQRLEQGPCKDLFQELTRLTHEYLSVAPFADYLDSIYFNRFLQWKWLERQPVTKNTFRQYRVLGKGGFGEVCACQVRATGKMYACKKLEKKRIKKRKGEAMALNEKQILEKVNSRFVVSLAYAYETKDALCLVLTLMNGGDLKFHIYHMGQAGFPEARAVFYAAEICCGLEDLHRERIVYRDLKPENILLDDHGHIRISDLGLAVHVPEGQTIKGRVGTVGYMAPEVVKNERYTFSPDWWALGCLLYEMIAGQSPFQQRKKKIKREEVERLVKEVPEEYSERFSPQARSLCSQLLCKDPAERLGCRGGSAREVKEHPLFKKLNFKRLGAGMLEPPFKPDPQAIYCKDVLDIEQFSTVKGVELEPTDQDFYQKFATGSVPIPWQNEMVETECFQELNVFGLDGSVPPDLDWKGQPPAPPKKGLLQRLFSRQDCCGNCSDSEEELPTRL

Broadly, the inhibition is the change of the read-out against control, counted positive when it falls. `O=C(O[C@H]1CN[C@H](C#Cc2cc3ncnc(Nc4ccc(OCc5cccc(F)c5)c(Cl)c4)c3s2)C1)N1CCOCC1`: the inhibition in [1] was found to be 0.61%; in assay [2], 0.67%; in assay [3], 2.23%; in assay [4], 2.72%; in assay [5], 1.68%; in [6], 1.6%. For the same molecule, the inhibition was 9.5% in assay [7]; 13.6% in assay [8]; 5.62% in [9]; 16% in [10]; -0.44% in [11]; 0.92% in [12]. Besides, the inhibition is 0.34% in [13]; 0.26% in assay [14]; -0.86% in assay [15]; 0.41% in assay [16]; 2.64% in assay [17]; 4.39% in [18]. Moreover, the figures for the inhibition in assay [19] and in assay [20] were 1.72% and 2.85%, respectively.
`O=C(Nc1n[nH]c2nnc(-c3cccnc3)cc12)C1CC1`: the inhibition is -0.73% in assay [1]; -0.67% in [2]; -0.56% in assay [3]; 0.1% in assay [4]; -0.57% in assay [5]; 5.03% in assay [6]. In addition, the inhibition in [7] was 3.53%; in assay [8] it was 0.48%; in [9] it was 2.31%; in assay [10], -1.4%; in [11], 2.61%; in assay [12] it was -0.69%. In addition, the inhibition in [13] is 0.62%; in [14] it was 0.7%; in [15], -1.47%; in assay [16], -0.64%; in [17], -0.31%; in assay [18] it was 0.76%. The inhibition in assay [19] is -0.26%; in assay [20] it was 0.25%.
For the molecule `Cc1cc(O)cc(C)c1/C=C/c1cncc(C(N)=O)c1`, the inhibition in assay [1] came to 0.41%; in assay [2], 1.41%; in [3], 1.8%; in [4], 1.63%; in assay [5] it was 1.06%; in assay [6] it was 1.18%. The inhibition is 2.81% in assay [7]; 0.48% in [8]; 0.88% in assay [9]; -1.37% in assay [10]; 0.25% in assay [11]; 0.43% in [12]. The inhibition stood at 1.39% in assay [13]; 1.02% in assay [14]; 1.68% in [15]; 2.9% in assay [16]; 1.67% in assay [17]; 2.18% in assay [18]. Further, the inhibition in [19] turned out to be 1.07%; in assay [20], 0.31%.
`CC1(C)CC(n2cnc(-c3ccc(F)cc3)c2-c2ccnc(N)n2)CC(C)(C)N1`: the inhibition in assay [1] was -0.24%; in assay [2] it was 0.14%; in [3], -0.58%; in assay [4], 0.6%; in [5], 0.06%; in assay [6], -0.35%. For the same molecule, the inhibition in assay [7] is 0.95%; in assay [8], 2.33%; in assay [9], -0.49%; in [10] it was -1.38%; in assay [11], 0.39%; in assay [12] it was -0.52%. Further, the inhibition is 0.89% in [13]; 1.72% in [14]; -2.87% in assay [15]; -2.36% in [16]; 2.08% in assay [17]; 3.62% in assay [18]. Also, the inhibition in [19] was determined as 1.01%; in assay [20], 0.28%.
For `COC(=O)Nc1nc2cc(Oc3ccc(NC(=O)Nc4ccccc4)cc3)ccc2[nH]1`, the inhibition amounted to 0.35% in assay [1]; 0.28% in assay [2]; 1.44% in assay [3]; 1.16% in assay [4]; 2.24% in assay [5]; 0.78% in assay [6]. In addition, the inhibition in assay [7] was 3.76%; in [8], 10.8%; in assay [9], 4.75%; in assay [10], 15.2%; in assay [11] it was 1.11%; in assay [12], 3.26%. In addition, the inhibition in assay [13] is -0.1%; in [14], 0.05%; in [15] it was 2.4%; in assay [16] it was 2.36%; in assay [17] it was 2.62%; in assay [18] it was 3.88%. For the same molecule, the values for the inhibition in assay [19] and in assay [20] were 2.09% and 3.12%, respectively.
As for `COc1ccc(-c2nn3ncccc3c2-c2ccnc(Nc3ccc(F)c(F)c3)n2)cc1`, the inhibition is 0.52% in assay [1]; 2.13% in assay [2]; 1.56% in assay [3]; 1.42% in assay [4]; 1.4% in assay [5]; 2.01% in [6]. The inhibition is 7.85% in [7]; 10.1% in [8]; 6.45% in assay [9]; 7.95% in assay [10]; 0.67% in assay [11]; 4.1% in assay [12]. In addition, the inhibition in [13] is -0.01%; in assay [14] it was -0.11%; in assay [15] it was 3.92%; in assay [16], 6.45%; in [17] it was 3.37%; in assay [18], 4.5%. Also, the inhibition in assay [19] amounted to 1.91%; in assay [20], 2.58%.
For `CS(=O)(=O)CCNCc1ccc(-c2ccc3ncnc(Nc4ccc(OCc5cccc(C(F)(F)F)c5)cc4)c3c2)o1`, the inhibition worked out at 0.68% in assay [1]; 0.01% in [2]; 0.73% in assay [3]; 1.64% in assay [4]; 0.95% in assay [5]; 2.79% in [6]. Also, the inhibition in [7] was 6.2%; in assay [8], 3.84%; in assay [9], 8.32%; in assay [10], 0.47%; in assay [11] it was 1.26%; in assay [12] it was 5.01%. Also, the inhibition stood at 0.69% in [13]; 2% in [14]; 4.18% in [15]; 3.88% in [16]; 1.66% in assay [17]; 2.03% in [18]. The inhibition was determined as 1.39% in assay [19] and 3.25% in assay [20].
As for `CN1CCC(n2cnc(-c3ccc(F)cc3)c2-c2ccnc(NCCO)n2)CC1`, the inhibition in assay [1] stood at 0.7%; in [2], 1.07%; in [3], 1.3%; in assay [4], 1.3%; in [5], 1.33%; in assay [6], 2.14%. For the same molecule, the inhibition came to 4.71% in assay [7]; 6.12% in assay [8]; 4.41% in assay [9]; 7.73% in assay [10]; 0.14% in assay [11]; 2.92% in assay [12]. Also, the inhibition is -1.48% in [13]; 0.28% in assay [14]; 3.35% in [15]; 4.7% in [16]; 1.86% in assay [17]; 4.02% in [18]. Besides, the inhibition worked out at 0.69% in [19] and 1.98% in assay [20].
Turning to `Cc1c2ccc(N(C)c3ccnc(Nc4cccc(S(N)(=O)=O)c4)n3)cc2nn1C`, the inhibition in assay [1] is -2.15%; in assay [2], -4.81%; in [3], -2.16%; in assay [4], -3.49%; in assay [5] it was -0.07%; in assay [6], -4.61%. The inhibition in [7] is -0.96%; in [8] it was 1.02%; in [9] it was 3.31%; in assay [10], 8.97%; in assay [11], -0.27%; in assay [12], 0.18%. For the same molecule, the inhibition in assay [13] amounted to 0.8%; in [14] it was 0.18%; in assay [15], 2.9%; in [16], 1.29%; in [17] it was 2.14%; in [18] it was 5.76%. Further, the inhibition in [19] stood at 2.59%; in assay [20], 2.64%.
Consider `COc1cc(N2CCN(C(C)C)CC2)ccc1Nc1nc(Nc2cccc3ncccc23)c2cc[nH]c2n1`, for which the inhibition in [1] is -0.64%; in assay [2], -0.94%; in assay [3], -0.9%; in [4], -0.32%; in assay [5] it was 0.92%; in [6], 0.55%. Moreover, the inhibition is -0.14% in assay [7]; -0.02% in assay [8]; -2.45% in assay [9]; 0.29% in assay [10]; -0.06% in assay [11]; 4.44% in [12]. Besides, the inhibition was 0.85% in assay [13]; 4.14% in assay [14]; 0.1% in [15]; 1.16% in assay [16]; 1.01% in [17]; 2.7% in assay [18]. The inhibition in assay [19] came to 0.36%; in assay [20] it was 2.23%.
`NC(=O)c1ccc2c(-c3ccnc(NCCCO)n3)c(-c3ccc(F)cc3)nn2c1`: the inhibition in [1] was 0.79%; in assay [2], -0.47%; in assay [3], 1.62%; in [4], 1.08%; in assay [5], 1.04%; in [6], 2.17%. For the same molecule, the inhibition in assay [7] is 0.86%; in assay [8], 2.38%; in assay [9], 1.93%; in assay [10] it was 4.08%; in [11], 0.04%; in assay [12], 2.55%. Further, the inhibition in assay [13] was determined as 0.29%; in [14] it was 2.28%; in [15] it was 11.4%; in [16], 8.01%; in assay [17], 1.44%; in assay [18], 2.05%. Further, the values for the inhibition in assay [19] and in assay [20] were 1.72% and 1.46%, respectively.
Regarding `COc1cccc(-n2ncc3c(N/N=C/c4ccc(C(=O)NCCN(C)C)cc4)ncnc32)c1`, the inhibition in assay [1] was 0.53%; in assay [2], -4.74%; in assay [3], 1.29%; in assay [4] it was -2.95%; in assay [5], 1.33%; in [6], -1.17%. Moreover, the inhibition in assay [7] is -2.74%; in [8], -7.47%; in [9] it was 1.52%; in [10] it was -8.73%; in assay [11], 2.1%; in assay [12], 7.78%. Further, the inhibition in [13] came to 2.49%; in [14], 8.24%; in [15] it was 3.26%; in assay [16], 8.01%; in assay [17], 1.32%; in assay [18], 4.69%. For the same molecule, the inhibition in [19] came to 4.61%; in assay [20] it was 20.9%.
